Assay results as given in PubChem BioAssay (EPA / NIEHS).
Active and inactive are the calls of the source. Rule for the calls: active = hit-call score of the fitted dose curve at least 0.9, where 1 is the maximum; inactive = score below 0.9.

These compounds were tested on ATP-citrate lyase (ACLY), ACLY (gene 47) (assay: LTEA_HepaRG_ACLY: Life Technologies and Expression Analysis (LTEA) Assay for ATP-citrate lyase (ACLY) using HepaRG (AID 2283466)). Settings: mRNA level, 48 h; actives raise or lower the signal.
Outline: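 HepaRG, 48 h exposure, 8-pt half-log dilutions (top 100 uM), 0.5% DMSO. Readout: ACLY mRNA, TaqMan qRT-PCR, housekeeping-normalized (ACTB/GAPDH/POLR2A). Bidirectional curve fit vs DMSO.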
In the case of `Nc1ccc(C(=O)O)cc1`, the outcome is reported as “inactive”.
`Cc1ccc([N+](=O)[O-])cc1N` was tested, and the outcome was “inactive”.
In the case of `C1CNCCN1`, the outcome is reported as “inactive”.

Each compound was assayed on Peroxisomal acyl-coenzyme A oxidase 1 (ACOX1) gene, ACOX1 (gene 51) (assay: LTEA_HepaRG_ACOX1: Life Technologies and Expression Analysis (LTEA) Assay for Peroxisomal acyl-coenzyme A oxidase 1 (ACOX1) gene using HepaRG (AID 2283467)). Settings: mRNA level, 48 h; actives raise or lower the signal.
Outline: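 Measured by qRT-PCR against three housekeeping genes: ACOX1 transcript change in human HepaRG cells after 48 h dosing. Concentrations ran up to 100 uM in half-log steps. Curves were fitted bidirectionally relative to 0.5% DMSO.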
`Nc1ccc(C(=O)O)cc1` was tested, and the outcome was “inactive”.
For `Cc1ccc([N+](=O)[O-])cc1N`, the outcome was “inactive”.
`C1CNCCN1` was tested, and the outcome was “inactive”.

The compounds below were run on Alkaline Phosphatase, Placental (ALPP) gene, ALPP (gene 250) (assay: LTEA_HepaRG_ALPP: Life Technologies and Expression Analysis (LTEA) Assay for Alkaline Phosphatase, Placental (ALPP) gene using HepaRG (AID 2283468)). Settings: mRNA level, 48 h; actives raise or lower the signal.
Outline: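 Using human liver HepaRG cells, chemicals are tested in duplicate over 48 h at half-log concentrations topping at 100 uM; phenobarbital 1 mM serves as induction control. ALPP mRNA change by qRT-PCR, bidirectional fit against vehicle.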
With `Nc1ccc(C(=O)O)cc1` the outcome was “inactive”.
For `Cc1ccc([N+](=O)[O-])cc1N`, the outcome was “inactive”.
With `C1CNCCN1` the outcome was “inactive”.

Each compound was assayed on Bcl-2 (BAD) gene, BAD (gene 572) (assay: LTEA_HepaRG_BAD: Life Technologies and Expression Analysis (LTEA) Assay for Bcl-2 (BAD) gene using HepaRG (AID 2283469)). Settings: mRNA level, 48 h; actives raise or lower the signal.
Outline: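 BAD transcript change, measured by qRT-PCR against three housekeeping genes and fitted in both directions relative to 0.5% DMSO, after 48 h chemical treatment of human HepaRG liver cells at concentrations up to 100 uM.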
In the case of `Nc1ccc(C(=O)O)cc1`, the outcome is reported as “inactive”.
`Cc1ccc([N+](=O)[O-])cc1N` was tested, and the outcome was “inactive”.
`C1CNCCN1` was tested, and the outcome was “inactive”.

Each compound was assayed on Bcl-2 (BAX) gene, BAX (gene 581) (assay: LTEA_HepaRG_BAX: Life Technologies and Expression Analysis (LTEA) Assay for Bcl-2 (BAX) gene using HepaRG (AID 2283470)). Settings: mRNA level, 48 h; actives raise or lower the signal.
Outline: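 Concentration-response endpoint fitted in both directions relative to 0.5% DMSO vehicle. Human HepaRG cultures receive test chemicals for 48 h at up to 100 uM; BAX mRNA is quantified by qRT-PCR against housekeeping genes.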
For `Nc1ccc(C(=O)O)cc1`, the outcome was “inactive”.
In the case of `Cc1ccc([N+](=O)[O-])cc1N`, the outcome is reported as “inactive”.
In the case of `C1CNCCN1`, the outcome is reported as “inactive”.

These compounds were tested on adenosine kinase (ADK) gene, ADK (gene 132) (assay: LTEA_HepaRG_ADK: Life Technologies and Expression Analysis (LTEA) Assay for adenosine kinase (ADK) gene using HepaRG (AID 2283471)). Settings: mRNA level, 48 h; actives raise or lower the signal.
Outline: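 ADK expression quantified by qRT-PCR, normalised to three housekeeping genes, after 48 h exposure of HepaRG cells to eight concentrations (top 100 uM, half-log steps, duplicate, 0.5% DMSO). Up- or down-regulation fitted relative to vehicle.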
With `Nc1ccc(C(=O)O)cc1` the outcome was “inactive”.
`Cc1ccc([N+](=O)[O-])cc1N` was tested, and the outcome was “inactive”.
In the case of `C1CNCCN1`, the outcome is reported as “inactive”.

Each compound was assayed on Alpha-fetoprotein (AFP) gene, AFP (gene 174) (assay: LTEA_HepaRG_AFP: Life Technologies and Expression Analysis (LTEA) Assay for Alpha-fetoprotein (AFP) gene using HepaRG (AID 2283472)). Settings: mRNA level, 48 h; actives raise or lower the signal.
Outline: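 After a 48 h plating period, cells are moved to serum-free induction medium and dosed in duplicate (100 uM maximum, half-log dilutions, 0.5% DMSO) for another 48 h. Total RNA goes to TaqMan qRT-PCR; AFP signal is housekeeping-normalized.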
`Nc1ccc(C(=O)O)cc1` was tested, and the outcome was “inactive”.
`Cc1ccc([N+](=O)[O-])cc1N` was tested, and the outcome was “inactive”.
For `C1CNCCN1`, the outcome was “inactive”.

The compounds below were run on BCL2L11 (gene 10018) (assay: LTEA_HepaRG_BCL2L11: Life Technologies and Expression Analysis (LTEA) Assay for Bcl-2 (BCL2L11) gene using HepaRG (AID 2283473)). Settings: mRNA level, 48 h; actives raise or lower the signal.
Outline: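 Human hepatic HepaRG cultures are treated 48 h with test chemicals (maximum 100 uM, 0.5% DMSO vehicle). Expression of BCL2L11 is measured by qRT-PCR against ACTB, GAPDH and POLR2A, with activity in either direction scored relative to vehicle.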
With `Nc1ccc(C(=O)O)cc1` the outcome was “inactive”.
For `Cc1ccc([N+](=O)[O-])cc1N`, the outcome was “inactive”.
With `C1CNCCN1` the outcome was “inactive”.

What follows are compounds tested on Apolipoprotein A-V (APOA5) gene, APOA5 (gene 116519) (assay: LTEA_HepaRG_APOA5: Life Technologies and Expression Analysis (LTEA) Assay for Apolipoprotein A-V (APOA5) gene using HepaRG (AID 2283474)). Settings: mRNA level, 48 h; actives raise or lower the signal.
Outline: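 Concentration-response of APOA5 expression in HepaRG: eight half-log doses to 100 uM, 48 h, qRT-PCR normalized to ACTB/GAPDH/POLR2A, bidirectional fitting with 0.5% DMSO as baseline.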
For `Nc1ccc(C(=O)O)cc1`, the outcome was “inactive”.
For `Cc1ccc([N+](=O)[O-])cc1N`, the outcome was “inactive”.
With `C1CNCCN1` the outcome was “inactive”.

Each compound was assayed on Apoptosis regulator Bcl-2 (Homo sapiens) (UniProt P10415) (assay: LTEA_HepaRG_BCL2: Life Technologies and Expression Analysis (LTEA) Assay for Bcl-2 gene using HepaRG (AID 2283475;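 note: BCL2 transcript by TaqMan qRT-PCR normalised to ACTB GAPDH and POLR2A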)). Settings: mRNA level, 48 h; actives raise or lower the signal.
Chain of Apoptosis regulator Bcl-2 (Homo sapiens) (P10415 whole entry, looked up): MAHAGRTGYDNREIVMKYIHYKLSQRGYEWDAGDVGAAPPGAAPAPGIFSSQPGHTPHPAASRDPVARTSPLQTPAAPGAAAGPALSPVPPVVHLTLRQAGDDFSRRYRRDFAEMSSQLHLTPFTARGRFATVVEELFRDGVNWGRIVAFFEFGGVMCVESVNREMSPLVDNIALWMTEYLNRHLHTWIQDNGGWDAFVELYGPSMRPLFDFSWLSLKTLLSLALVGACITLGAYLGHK
Outline: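 Expression change of BCL2 mRNA in HepaRG after 48 h dosing, quantified by TaqMan qRT-PCR against three endogenous controls. Concentration-response used eight points up to 100 uM, vehicle 0.5% DMSO.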
`Nc1ccc(C(=O)O)cc1` was tested, and the outcome was “inactive”.
In the case of `Cc1ccc([N+](=O)[O-])cc1N`, the outcome is reported as “inactive”.
For `C1CNCCN1`, the outcome was “inactive”.

These compounds were tested on Bcl-2 (BID) gene, BID (gene 637) (assay: LTEA_HepaRG_BID: Life Technologies and Expression Analysis (LTEA) Assay for Bcl-2 (BID) gene using HepaRG (AID 2283476)). Settings: mRNA level, 48 h; actives raise or lower the signal.
Outline: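 Gain or loss of BID expression is fitted relative to 0.5% DMSO vehicle. Human HepaRG liver cells received a 48 h chemical exposure over an eight-point concentration range.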
With `Nc1ccc(C(=O)O)cc1` the outcome was “inactive”.
For `Cc1ccc([N+](=O)[O-])cc1N`, the outcome was “inactive”.
In the case of `C1CNCCN1`, the outcome is reported as “inactive”.

The compounds below were run on Caspase-3 (Homo sapiens) (UniProt P42574) (assay: LTEA_HepaRG_CASP3: Life Technologies and Expression Analysis (LTEA) Assay for cysteine-aspartic acid protease (CASP3) using HepaRG (AID 2283477)). Settings: mRNA level, 48 h; actives raise or lower the signal.
Chain of Caspase-3 (Homo sapiens) (P42574 whole entry, looked up): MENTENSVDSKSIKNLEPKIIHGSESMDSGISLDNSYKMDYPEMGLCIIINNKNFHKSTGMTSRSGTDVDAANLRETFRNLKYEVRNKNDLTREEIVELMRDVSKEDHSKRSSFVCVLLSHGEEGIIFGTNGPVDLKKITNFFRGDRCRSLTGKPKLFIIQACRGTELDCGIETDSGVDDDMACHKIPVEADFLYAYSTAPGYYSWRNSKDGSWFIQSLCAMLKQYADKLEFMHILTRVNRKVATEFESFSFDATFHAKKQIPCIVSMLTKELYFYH
Outline: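 Transcript-level assay: CASP3 mRNA in human HepaRG after 48 h treatment, eight half-log concentrations from 100 uM in 0.5% DMSO, quantified by qRT-PCR.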
In the case of `Nc1ccc(C(=O)O)cc1`, the outcome is reported as “inactive”.
In the case of `Cc1ccc([N+](=O)[O-])cc1N`, the outcome is reported as “inactive”.
With `C1CNCCN1` the outcome was “inactive”.

Each compound was assayed on Cytochrome P450 (CYP24A1), CYP24A1 (gene 1591) (assay: LTEA_HepaRG_CYP24A1: Life Technologies and Expression Analysis (LTEA) Assay for Cytochrome P450 (CYP24A1) using HepaRG (AID 2283478)). Settings: mRNA level, 48 h; actives raise or lower the signal.
Outline: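 Gene expression of CYP24A1 by TaqMan qRT-PCR in HepaRG after 48 h treatment, highest concentration 100 uM; activity fitted in both directions relative to DMSO vehicle.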
With `Nc1ccc(C(=O)O)cc1` the outcome was “inactive”.
In the case of `Cc1ccc([N+](=O)[O-])cc1N`, the outcome is reported as “inactive”.
`C1CNCCN1` was tested, and the outcome was “inactive”.

What follows are compounds tested on Cytochrome P450 (CYP1A2), CYP1A2 (gene 1544) (assay: LTEA_HepaRG_CYP1A2: Life Technologies and Expression Analysis (LTEA) Assay for Cytochrome P450 (CYP1A2) using HepaRG (AID 2283479)). Settings: mRNA level, 48 h; actives raise or lower the signal.
Outline: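 In duplicate wells, HepaRG cultures maintained in 0.5% DMSO were treated 48 h across an 8-point, half-log series topping at 100 uM; phenobarbital (1 mM) served as induction control. Expression was read by qRT-PCR.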
With `Nc1ccc(C(=O)O)cc1` the AC50 was 50 µM (active).
In the case of `Cc1ccc([N+](=O)[O-])cc1N`, the AC50 is reported as 26.8 µM (active).
For `C1CNCCN1`, the outcome was “inactive”.

Each compound was assayed on cysteine-aspartic acid protease (CASP8), CASP8 (gene 841) (assay: LTEA_HepaRG_CASP8: Life Technologies and Expression Analysis (LTEA) Assay for cysteine-aspartic acid protease (CASP8) using HepaRG (AID 2283480)). Settings: mRNA level, 48 h; actives raise or lower the signal.
Outline: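 HepaRG, 48 h exposure, duplicate wells; 8 conc, half-log from 100 uM, 0.5% DMSO. Serum-free induction medium. CASP8 mRNA by TaqMan qRT-PCR, norm. ACTB/GAPDH/POLR2A; gain/loss fitted vs DMSO.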
For `Nc1ccc(C(=O)O)cc1`, the outcome was “inactive”.
In the case of `Cc1ccc([N+](=O)[O-])cc1N`, the outcome is reported as “inactive”.
For `C1CNCCN1`, the outcome was “inactive”.

What follows are compounds tested on Cytochrome P450 (CYP2B6), CYP2B6 (gene 1555) (assay: LTEA_HepaRG_CYP2B6: Life Technologies and Expression Analysis (LTEA) Assay for Cytochrome P450 (CYP2B6) using HepaRG (AID 2283481)). Settings: mRNA level, 48 h; actives raise or lower the signal.
Outline: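 Human HepaRG, 48 h dosing, 0.5% DMSO vehicle, top dose 100 uM. CYP2B6 transcript by qRT-PCR, housekeeping-normalized, bidirectional curve fit.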
`Nc1ccc(C(=O)O)cc1` was tested, and the outcome was “inactive”.
With `Cc1ccc([N+](=O)[O-])cc1N` the AC50 was 18.4 µM (active).
In the case of `C1CNCCN1`, the outcome is reported as “inactive”.

The compounds below were run on Cytochrome P450 2C19 (Homo sapiens) (UniProt P33261) (assay: LTEA_HepaRG_CYP2C19: Life Technologies and Expression Analysis (LTEA) Assay for CYP2C19 using HepaRG (AID 2283482)). Settings: mRNA level, 48 h; actives raise or lower the signal.
Chain of Cytochrome P450 2C19 (Homo sapiens) (P33261 whole entry, looked up): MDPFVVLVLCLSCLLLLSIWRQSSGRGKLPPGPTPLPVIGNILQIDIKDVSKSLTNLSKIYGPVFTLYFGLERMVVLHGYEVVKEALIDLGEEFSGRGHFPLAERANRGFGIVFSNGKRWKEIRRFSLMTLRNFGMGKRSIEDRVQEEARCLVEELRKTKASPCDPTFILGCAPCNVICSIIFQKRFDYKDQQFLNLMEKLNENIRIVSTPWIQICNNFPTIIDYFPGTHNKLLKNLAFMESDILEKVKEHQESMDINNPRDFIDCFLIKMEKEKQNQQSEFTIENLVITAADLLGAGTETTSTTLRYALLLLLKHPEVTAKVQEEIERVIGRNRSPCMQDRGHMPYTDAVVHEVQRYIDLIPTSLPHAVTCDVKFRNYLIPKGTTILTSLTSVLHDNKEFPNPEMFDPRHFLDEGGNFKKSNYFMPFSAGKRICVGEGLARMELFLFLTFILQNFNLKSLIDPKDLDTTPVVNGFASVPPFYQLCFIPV
Outline: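 Endpoint: CYP2C19 mRNA change, bidirectional fit vs 0.5% DMSO. Cells: HepaRG, 48 h exposure, eight-point series topping at 100 uM. Quantitation: qRT-PCR normalized to ACTB, GAPDH, POLR2A.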
In the case of `Nc1ccc(C(=O)O)cc1`, the outcome is reported as “inactive”.
`Cc1ccc([N+](=O)[O-])cc1N` was tested, and the outcome was “inactive”.
For `C1CNCCN1`, the outcome was “inactive”.
